Data on 18 compounds can be found in PubChem BioAssay (NCATS).

Results filed as inconclusive are left out. A call without a number means that no potency is given here. Unmarked numbers belong to inactive results. Activity calls are given as the source filed them. Calls follow the shape of the dose curve; as a rule, active = well fitted inhibition curve with a large enough effect; inconclusive = small, poorly fitted or top-dose-only effect; inactive = flat fitted curve, though single readings scatter.
Potency is read from the fitted curve at half-maximal effect.

The nature of this assay: BET inhibitor-based combinations targeting novel dependencies in MECOM-rearranged (r) AML: AML-194 cell line (AID 2202237; also: nearly all actives have a fitted effect of over 40% in size). As to conditions: AML-194 (MECOM-r AML) viability, CellTiter-Glo, 48 h; series mostly up to 46 µM. In a few lines:
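Luminescent ATP readout (CellTiter-Glo) after 48 hr drug exposure gives viability. Curves span 11 concentrations and are normalized to DMSO and empty wells. Activity is reported as area under the curve and its Z-transform within each cell line.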
Take `CNC(=O)c1nn(C)c2c1C(C)(C)Cc1cnc(Nc3ccc(N4CCN(C)CC4)cc3)nc1-2`: the Potency is 1.32 µM (active).
Consider `COc1cccc2c1c(O)c(C(=O)N(C)c1ccc(C(F)(F)F)cc1)c(=O)n2C`, for which the Potency result is “inactive”.
On the same count and under the same terms, then `O=C(Nc1ccc(F)c(C(F)(F)F)c1)Nc1nnc(-c2ccncc2)s1`, with “inactive”; and `Cc1c(F)cc(C(=O)NC2CC2)cc1-c1c(F)cn2c(C(C)(C)C)nnc2c1F`, with “inactive”; and `CN(C)C/C=C/C(=O)Nc1ccc(C(=O)Nc2cccc(Nc3ncc(Cl)c(-c4c[nH]c5ccccc45)n3)c2)cc1`, with 0.296 µM (active).
Regarding `CCOC(=O)c1ccnc(CNCC(=O)N(CC)CCN(C)C)c1`, the Potency entry is “inactive”.
On the same count and under the same terms, the figure for `CCS(=O)(=O)N1CCN(c2ccc(Nc3ncc(C(N)=O)c(NC4CC4)n3)cc2)CC1` is 4.68 µM (active); for `O=C([C@@H](Cc1cccc(C(F)(F)F)c1)NS(=O)(=O)c1cc(F)c2c(c1)CCNC2)N1CCCC1` it is “inactive”.
On the same count and under the same terms, then `O=C(O)[C@H](CC(=O)N1C[C@H]2CCCC[C@H]2C1)Cc1ccccc1`, with “inactive”.
Take `c1ccc2c(Oc3nc(Nc4ccc(N5CCOCC5)cc4)c4ncn(C5CCCCC5)c4n3)cccc2c1`: the Potency entry was “inactive”.
`CCNC(=O)[C@H]1O[C@@H](n2cnc3c(N)nc(NCCc4ccc(CCC(=O)O)cc4)nc32)[C@H](O)[C@@H]1O`: the Potency entry is “inactive”.
On to `COc1cc(C(=O)N2CCC(N3CCN(C)CC3)CC2)ccc1Nc1ncc2c(n1)N(C)c1ccccc1C(=O)N2C`, for which the Potency was 16.6 µM (active).
The same measure, in the same setting: then `CCC(C)n1ncn(-c2ccc(N3CCN(c4ccc(OC[C@H]5CO[C@](Cn6cncn6)(c6ccc(Cl)cc6Cl)O5)cc4)CC3)cc2)c1=O` (stereo partly drawn), with “inactive”.
On the same count and under the same terms, the entry for `N[C@@H](Cc1cc(I)c(Oc2cc(I)c(O)c(I)c2)c(I)c1)C(=O)O` is “inactive”; for `Cc1ccccc1C(=O)Nc1ccc(C(=O)N2CCCC(O)c3cc(Cl)ccc32)c(C)c1` (stereo not drawn) it is “inactive”; for `CCS(=O)(=O)N1CCC([C@@H](C)n2c(C)c(C(=O)NCc3c(OC)cc(C)[nH]c3=O)c3ccccc32)CC1` it is “inactive”.
Turning to `CC(C)(C)C(=O)Oc1ccc2c(c1)nc(NC(=O)c1cccc([N+](=O)[O-])c1)n2CCCO`, the Potency entry is “inactive”.
As to `CN[C@@H](C)[C@H]1[C@H](O)C[C@@]2(C)[C@@H]3CC[C@H]4C(C)(C)[C@@H](NC)CC[C@@]45C[C@@]35CC[C@]12C`, the viability (% of control) is 117% [at 8.46 µM].
